Molecules are shown by their SMILES.

Drawing on the supplement of paper PMC13380429, this text covers morphology score and SARS-CoV-2 infection rate for 30 compounds.

In experiment [1] the test system is Vero E6 infected with SARS-CoV-2. Description: morphology score (similarity to uninfected cells); higher = more like uninfected cells. The following applies: 24 h.
For experiment [2] the test system is unchanged. Description: SARS-CoV-2 infection rate relative to infected DMSO; higher = more infection, active = 60 or less. The following applies: 24 h.

Regarding `NC(=O)C[C@H](N)C(=O)O` [L-asparagine] (10 µM), the morphology score in experiment [1] was found to be 0.14. Further, in experiment [2], the SARS-CoV-2 infection rate was 94% (inactive).

With `COc1cc2c(NC3CCN(C4CCCCC4)CC3)nc(N3CCCN(C(C)C)CC3)nc2cc1OCCCN1CCCCC1` (10 µM), in experiment [1], the morphology score stood at 0.458. Also, the SARS-CoV-2 infection rate in experiment [2] was 52% (active).

On to `C[C@]12CCC(=O)C=C1CC[C@@H]1[C@@H]2CC[C@@]2(C)[C@H]1CC[C@]2(O)C(=O)CO` [cortodoxone] (10 µM), for which the morphology score in experiment [1] was 0.0341. Further, in experiment [2], the SARS-CoV-2 infection rate is 98% (inactive).

In turn, `O=S(=O)(O)c1cc(I)c(O)c2ncccc12` [chiniofon] (10 µM) had a morphology score in experiment [1] of 0.0464. In experiment [2], the SARS-CoV-2 infection rate is 102% (inactive).

For `O[C@H]1[C@H](O)[C@@H](O)[C@H](O)[C@@H](O)[C@H]1O` [inositol] (10 µM), the morphology score in experiment [1] is -0.166. In addition, the SARS-CoV-2 infection rate in experiment [2] was 95.5% (inactive).

In experiment [1], `COc1cc2ncnc(Nc3cccc(Br)c3)c2cc1OC` (10 µM) came in with a morphology score of -0.238. In addition, the SARS-CoV-2 infection rate in experiment [2] is 104% (inactive).

For `C[C@]12CC[C@@H]3c4ccc(O)cc4C[C@@H](CCCCCCCCC[S+]([O-])CCCC(F)(F)C(F)(F)F)[C@H]3[C@@H]1CC[C@@H]2O` (stereo not given in full) [fulvestrant] (10 µM), in experiment [1], the morphology score is -0.187. Besides, the SARS-CoV-2 infection rate in experiment [2] was 110% (inactive).

On to `O/N=C/c1cc[n+](COC[n+]2ccc(/C=N/O)cc2)cc1` [obidoxime] (10 µM), for which, in experiment [1], the morphology score was -0.0437. Moreover, the SARS-CoV-2 infection rate in experiment [2] is 108% (inactive).

`Oc1c(Cl)cc(Cl)c2cccnc12` [chloroxine] (10 µM): in experiment [1], the morphology score is -0.0551. Also, the SARS-CoV-2 infection rate in experiment [2] is 98.5% (inactive).

Consider `CC(C)C[C@@H](NC(=O)[C@H](Cc1ccccc1)NC(=O)CNC(=O)[C@@H](C)NC(=O)[C@@H](N)Cc1ccc(O)cc1)C(=O)O` (10 µM), for which the morphology score in experiment [1] turned out to be 0.159. Also, the SARS-CoV-2 infection rate in experiment [2] was 97% (inactive).

On to `O[C@@H]1CO[C@H]2[C@@H]1OC[C@@H]2O` [isosorbide] (10 µM), for which the morphology score in experiment [1] was found to be 0.0141. The SARS-CoV-2 infection rate in experiment [2] is 112% (inactive).

Turning to `N#CN1CCCC1` [pyrrolidine-1-carbonitrile] (10 µM), the morphology score in experiment [1] was found to be 0.254. Also, the SARS-CoV-2 infection rate in experiment [2] was 92% (inactive).

Compound `CC(C)(CC(=O)N1CCCC1)NCC(=O)N1C[C@@H](F)C[C@H]1C#N` (10 µM) showed a morphology score in experiment [1] of 0.0148. Further, the SARS-CoV-2 infection rate in experiment [2] is 102% (inactive).

On to `O=c1c(O)c(-c2ccc(O)cc2)oc2cc(O)cc(O)c12` [kaempferol] (10 µM), for which the morphology score in experiment [1] came to 0.215. For the same compound, the SARS-CoV-2 infection rate in experiment [2] was 108% (inactive).

As to `CC1=C(C(=O)OC(C)C)C(c2cccc([N+](=O)[O-])c2)C(C(=O)OC2CN(C(c3ccccc3)c3ccccc3)C2)=C(N)N1` (stereo not given) [azelnidipine] (10 µM), the morphology score in experiment [1] came out at 0.295. For the same compound, in experiment [2], the SARS-CoV-2 infection rate was 71.5% (inactive).

Take `c1coc(-c2nnc3sc(C4CCCCC4)nn23)c1` [cardionogen-1] (10 µM): the morphology score in experiment [1] is 0.254. Also, the SARS-CoV-2 infection rate in experiment [2] is 89% (inactive).

For `CC[C@H]1OC(=O)[C@H](C)[C@@H](O[C@H]2C[C@@](C)(OC)[C@@H](O)[C@H](C)O2)[C@H](C)[C@@H](O[C@@H]2O[C@H](C)C[C@H](N(C)C)[C@H]2O)[C@](C)(O)C[C@@H](C)CN(C)[C@H](C)[C@@H](O)[C@]1(C)O` [azithromycin] (10 µM), the morphology score in experiment [1] is 0.236. Also, the SARS-CoV-2 infection rate in experiment [2] was 98.5% (inactive).

On to `Cc1cc(SCc2sc(-c3ccc(C(F)(F)F)cc3)nc2C)ccc1OCC(=O)O` (10 µM), for which the morphology score in experiment [1] was 0.0978. For the same compound, the SARS-CoV-2 infection rate in experiment [2] was 98.5% (inactive).

`CN(C)C(=O)CCSC(SCCC(=O)O)c1cccc(/C=C/c2ccc3ccc(Cl)cc3n2)c1` (stereo not given) (10 µM) showed a morphology score in experiment [1] of 0.011. For the same compound, the SARS-CoV-2 infection rate in experiment [2] is 108% (inactive).

Turning to `OC[C@H]1NCC[C@@H](O)[C@@H]1O` [fagomine] (10 µM), in experiment [1], the morphology score is -0.0114. The SARS-CoV-2 infection rate in experiment [2] was 105% (inactive).

In the case of `O=c1ccc2ccc(OCCCCN3CCN(c4cccc5sccc45)CC3)cc2[nH]1` [brexpiprazole] (10 µM), in experiment [1], the morphology score is 0.0142. Besides, in experiment [2], the SARS-CoV-2 infection rate was 98.5% (inactive).

With `Cc1cnc(Nc2ccc(OCCN3CCCC3)cc2)nc1Nc1cccc(S(=O)(=O)NC(C)(C)C)c1` [fedratinib] (0.833333 µM), the morphology score in experiment [1] was -0.054. Besides, the SARS-CoV-2 infection rate in experiment [2] was 99.5% (inactive).

For the compound `CN1CC[C@@H](NC(=O)Nc2ccc(C#N)cc2)C[C@@H]1c1nc2ccccc2[nH]1` [glasdegib] (10 µM), the morphology score in experiment [1] worked out at 0.066. Further, the SARS-CoV-2 infection rate in experiment [2] is 100% (inactive).

On to `CC#CCOC(=O)c1c(C)nc2sc3c(c2c1N)CCC(O)C3` (stereo not given) (10 µM), for which the morphology score in experiment [1] came out at 0.151. The SARS-CoV-2 infection rate in experiment [2] is 93% (inactive).

In the case of `CCN(CC)CCCCNc1ncc2cc(-c3cc(OC)cc(OC)c3)c(NC(=O)NC(C)(C)C)nc2n1` (0.833333 µM), in experiment [1], the morphology score was found to be 0.13. Besides, the SARS-CoV-2 infection rate in experiment [2] was 107% (inactive).

In experiment [1], `Nc1nc(-c2nn(Cc3ccccc3F)c3ncccc23)ncc1C1CC1` (0.833333 µM) showed a morphology score of -0.057. Besides, the SARS-CoV-2 infection rate in experiment [2] is 102% (inactive).

For the compound `CC(C)(C)CCN1C[C@@H]2[C@@H](CNC(=O)c3cc(Cl)cc(Cl)c3)[C@@H]2C1` (10 µM), in experiment [1], the morphology score came to 0.324. Further, the SARS-CoV-2 infection rate in experiment [2] is 86% (inactive).

As to `O=C(O)C(O)Cc1ccc(O)c(O)c1` (stereo not given) [sodium-danshensu] (10 µM), in experiment [1], the morphology score turned out to be 0.114. Besides, the SARS-CoV-2 infection rate in experiment [2] is 106% (inactive).

In experiment [1], `Cc1[nH]c(/C=C2\C(=O)Nc3ccc(S(=O)(=O)Cc4c(Cl)cccc4Cl)cc32)c(C)c1C(=O)N1CCC[C@@H]1CN1CCCC1` (0.833333 µM) gave a morphology score of 0.159. Besides, in experiment [2], the SARS-CoV-2 infection rate is 106% (inactive).

On to `C[C@]12CC[C@H](O)CC1=CC[C@@H]1[C@@H]2CC[C@]2(C)C(n3cnc4ccccc43)=CC[C@@H]12` [galeterone] (0.833333 µM), for which the morphology score in experiment [1] is -0.052. The SARS-CoV-2 infection rate in experiment [2] was 113% (inactive).
